# Only a selection was taken, and the strongest signals are over-represented in it overall.
# Columns and labels:
# Test in all cases: glycan array binding signal (z-score within array); higher = stronger binding
# Settings in all cases: glycan notation: IUPAC condensed, linker removed
# [1] = molecular target: Gal3S(b1-3)[Fuc(a1-4)]GlcNAc
# Summary of the method: (§1)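 Glycan array data were curated from 3228 arrays in the Consortium for Functional Glycomics database and kept only where the protein sequence was available. Glycan names were converted to IUPAC-condensed notation, and columns mapping to the same glycan were averaged. The binding signal is a within-array Z-score, averaged across arrays of the same protein sequence at different concentrations or buffers and across linkers. Negative Z-scores can be read as non-binding.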
# Gal6P(b1-4)GlcNAc = molecular target: Gal6P(b1-4)GlcNAc
# Summary of the method: as §1
# GalNAc(a1-3)Gal = molecular target: GalNAc(a1-3)Gal
# Summary of the method: as §1
# GalNAc(a1-3)GalNAc = molecular target: GalNAc(a1-3)GalNAc
# Summary of the method: as §1
# GalNAc(b1-4)GlcNAc = molecular target: GalNAc(b1-4)GlcNAc
# Summary of the method: as §1
# [2] = molecular target: GlcNAc(a1-4)Gal(b1-4)GlcNAc(b1-3)Gal(b1-4)GlcNAc(b1-3)Gal(b1-4)GlcNAc
# Summary of the method: as §1
# [3] = molecular target: GlcNAc(b1-3)Gal(b1-4)GlcNAc(b1-2)[GlcNAc(b1-3)Gal(b1-4)GlcNAc(b1-6)]Man(a1-6)[GlcNAc(b1-3)Gal(b1-4)GlcNAc(b1-2)Man(a1-3)]Man(b1-4)GlcNAc(b1-4)GlcNAc
# Summary of the method: as §1
# [4] = molecular target: GlcNAc(b1-3)Gal(b1-4)GlcNAc(b1-3)Gal(b1-4)GlcNAc
# Summary of the method: as §1
# [5] = molecular target: GlcNAc(b1-3)Gal(b1-4)GlcNAc(b1-3)Gal(b1-4)GlcNAc(b1-3)Gal(b1-4)GlcNAc(b1-2)Man(a1-3)[GlcNAc(b1-3)Gal(b1-4)GlcNAc(b1-3)Gal(b1-4)GlcNAc(b1-3)Gal(b1-4)GlcNAc(b1-2)Man(a1-6)]Man(b1-4)GlcNAc(b1-4)[Fuc(a1-6)]GlcNAc
# Summary of the method: as §1
# [6] = molecular target: GlcNAc(b1-3)Gal(b1-4)GlcNAc(b1-3)[GlcNAc(b1-3)Gal(b1-4)GlcNAc(b1-3)]GalNAc
# Summary of the method: as §1
# [7] = molecular target: GlcNAc(b1-3)[GlcNAc(b1-4)][GlcNAc(b1-6)]GlcNAc
# Summary of the method: as §1
# [8] = molecular target: GlcNAc(b1-3)[GlcNAc(b1-6)]GalNAc
# Summary of the method: as §1
# [9] = molecular target: GlcNAc(b1-4)GlcNAc(b1-4)GlcNAc
# Summary of the method: as §1
# Kdn(a2-3)Gal(b1-3)GlcNAc = molecular target: Kdn(a2-3)Gal(b1-3)GlcNAc
# Summary of the method: as §1
# [10] = molecular target: Man(a1-2)Man(a1-2)Man(a1-3)Man
# Summary of the method: as §1
# [11] = molecular target: Man(a1-2)Man(a1-2)Man(a1-6)[Man(a1-3)]Man
# Summary of the method: as §1
# Man(a1-2)Man(a1-3)Man = molecular target: Man(a1-2)Man(a1-3)Man
# Summary of the method: as §1
# [12] = molecular target: Man(a1-2)Man(a1-3)[Man(a1-2)Man(a1-6)]Man
# Summary of the method: as §1
# [13] = molecular target: Man(a1-2)Man(a1-3)[Man(a1-2)Man(a1-6)]Man(a1-6)[Man(a1-2)Man(a1-2)Man(a1-3)]Man
# Summary of the method: as §1
# [14] = molecular target: Man(a1-2)Man(a1-6)[Man(a1-3)]Man(a1-6)[Man(a1-2)Man(a1-2)Man(a1-3)]Man(b1-4)GlcNAc(b1-4)GlcNAc
# Summary of the method: as §1
# Man(a1-3)[Man(a1-6)]Man = molecular target: Man(a1-3)[Man(a1-6)]Man
# Summary of the method: as §1
# [15] = molecular target: Man(a1-3)[Man(a1-6)]Man(a1-6)[Man(a1-2)Man(a1-3)]Man(b1-4)GlcNAc(b1-4)GlcNAc
# Summary of the method: as §1
# [16] = molecular target: Neu5Ac(a2-3)Gal(b1-3)GalNAc(b1-4)Gal(b1-4)Glc
# Summary of the method: as §1
# [17] = molecular target: Neu5Ac(a2-3)Gal(b1-3)GlcNAc6S
# Summary of the method: as §1
# [18] = molecular target: Neu5Ac(a2-3)Gal(b1-3)[GlcNAc(b1-6)]GalNAc
# Summary of the method: as §1
# [19] = molecular target: Neu5Ac(a2-3)Gal(b1-3)[Neu5Ac(a2-6)]GalNAc
# Summary of the method: as §1
# [20] = molecular target: Neu5Ac(a2-3)Gal(b1-4)GlcNAc(b1-2)Man(a1-3)[GlcNAc(b1-4)][Neu5Ac(a2-3)Gal(b1-4)GlcNAc(b1-2)Man(a1-6)]Man(b1-4)GlcNAc(b1-4)GlcNAc
# Summary of the method: as §1
# [21] = molecular target: Neu5Ac(a2-3)Gal(b1-4)GlcNAc(b1-3)Gal(b1-3)GlcNAc
# Summary of the method: as §1
# [22] = molecular target: Neu5Ac(a2-3)Gal(b1-4)GlcNAc(b1-3)Gal(b1-4)GlcNAc(b1-3)Gal(b1-4)GlcNAc(b1-2)Man(a1-3)[Neu5Ac(a2-3)Gal(b1-4)GlcNAc(b1-3)Gal(b1-4)GlcNAc(b1-3)Gal(b1-4)GlcNAc(b1-2)Man(a1-6)]GalNAc
# Summary of the method: as §1
# [23] = molecular target: Neu5Ac(a2-3)Gal(b1-4)[Fuc(a1-3)]GlcNAc(b1-6)[Gal(b1-3)]GalNAc
# Summary of the method: as §1
binder,measurement,setting,value
Mincle (Bos taurus) (protein) MNSSTSPASQTERRCFSFQLFSWAIAGTSILLLSACFITRCVVTYSIFQLCDEKKFQPPGDSMELSCYNDGSGSVKNCCPLKWFHFQSSCYLFSPDTMSWRASLKNCSSMGAHLVVINTQEEQEFLYYTKPRKKEFYIGLTDQVTEGQWQWVDGTPFTKSLSFWDAGEPNNLVIVEDCATIRDSSNPRQNWNDVPCFFNMFRVCEMPERKI,glycan array binding signal (z-score),[1],3.35
same,glycan array binding signal (z-score),Gal6P(b1-4)GlcNAc,-0.035
same,glycan array binding signal (z-score),GalNAc(a1-3)Gal,-1.18
same,glycan array binding signal (z-score),GalNAc(a1-3)GalNAc,0.166
same,glycan array binding signal (z-score),GalNAc(b1-4)GlcNAc,-0.149
same,glycan array binding signal (z-score),[2],0.104
same,glycan array binding signal (z-score),[3],1.42
same,glycan array binding signal (z-score),[4],-0.57
same,glycan array binding signal (z-score),[5],-0.142
same,glycan array binding signal (z-score),[6],0.084
same,glycan array binding signal (z-score),[7],5.17
same,glycan array binding signal (z-score),[8],0.888
same,glycan array binding signal (z-score),[9],-0.899
same,glycan array binding signal (z-score),Kdn(a2-3)Gal(b1-3)GlcNAc,0.033
same,glycan array binding signal (z-score),[10],6.56
same,glycan array binding signal (z-score),[11],4.79
same,glycan array binding signal (z-score),Man(a1-2)Man(a1-3)Man,3.01
same,glycan array binding signal (z-score),[12],7.29
same,glycan array binding signal (z-score),[13],3.54
same,glycan array binding signal (z-score),[14],0.474
same,glycan array binding signal (z-score),Man(a1-3)[Man(a1-6)]Man,6.16
same,glycan array binding signal (z-score),[15],3.43
same,glycan array binding signal (z-score),[16],-1.13
same,glycan array binding signal (z-score),[17],1.11
same,glycan array binding signal (z-score),[18],-0.595
same,glycan array binding signal (z-score),[19],-0.943
same,glycan array binding signal (z-score),[20],0.061
same,glycan array binding signal (z-score),[21],0.02
same,glycan array binding signal (z-score),[22],4.3
same,glycan array binding signal (z-score),[23],0.16

# Reference: the supplement of paper PMC8728848
